Laboratory results from PubChem BioAssay AID686978 (National Center for Advancing Translational Sciences (NCATS), 2013).
In all, about 420,000 compounds went through this assay and about 64,000 (15%) were called active. Not shown: some 27% with an inconclusive outcome. The list is a sample of the results. Unmarked numbers belong to inactive results. Calls follow the shape of the dose curve; as a rule, active = well fitted inhibition curve with a large enough effect; inconclusive = small, poorly fitted or top-dose-only effect; inactive = flat fitted curve, though single readings scatter.

test: qHTS for Inhibitors of human tyrosyl-DNA phosphodiesterase 1 (TDP1): qHTS in cells in absence of CPT; conditions: DT40 Tdp1-/- hTDP1 cells, no CPT, ATP luminescence, 48 h; activity change, negative = growth inhibition: at 46.2 µM (top of the series); also: nearly all actives have a fitted effect of over 55% in size
Procedure, shortened: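 DT40 Tdp1-/-;hTDP1 cells, no CPT (DMSO vehicle only), 400 cells/well; compounds pin-transferred; ≥48 hr, 37 °C; CellTiter-Glo 30 min RT dark, luminescence read.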
% is scaled to controls: 0 for no effect and ±100 for the full control effect; potency is read from the fitted curve at half-maximal effect.

Compound	activity change, negative = growth inhibition [%]	Potency
O=C(N/N=C/c1cc2c(cc1Br)OCO2)C1COc2ccccc2O1 (stereo unspecified)	-18.1	–
CCCNC(=O)C1(C)CCN(C(=O)c2ccc(F)cc2Cl)C1 (stereo unspecified)	2.54	–
COc1ccc(Cl)cc1C(=O)NCC#N	-11.5	–
Cc1cc(C)cc(NC(=O)COC(=O)c2cc(C)oc2C)c1	4.9	–
CC(C(=O)O)c1ccc(C2CCCCC2)c2ccccc12 (stereo unspecified)	-4.66	–
Cc1ccccc1-c1nc(N(C)Cc2ccco2)c2ccccc2n1	-43.2	–
O=C1CCCC(O)=C1C=NCCc1ccccc1	-2.41	–
c1ccc2c(Nc3ccncc3)nc(-c3ccoc3)nc2c1	–	20.6 µM (active)
O=C(c1ccccc1)N1CCN(C(=O)N2CCCCC2)CC1	0.232	–
Cc1ccc(-n2ncc(C(=O)NC3CC3)c2C2CCN(C(=O)OC(C)(C)C)CC2)c(C)c1	-18.3	–
Cn1c(C(=O)NCCN2CCc3ccccc3C2)cc2c(=O)[nH]c3ccccc3c21	–	16.4 µM (active)
COc1ccccc1-n1nnnc1S(=O)(=O)Cc1ccc(Cl)cc1	–	6.51 µM (active)
O=S(=O)(Nc1cccc(Oc2ccc(Cl)cc2)n1)c1ccc(F)cc1	1.53	–
O=C(COC(=O)C1(c2ccc(F)cc2)CCCC1)N1CCNC1=O	-6.05	–
CCC1SC(CC)C(=O)N(CC(=O)NC2CCCCC2)C1=O (stereo unspecified)	-13.1	–
O=C(c1cc(-c2ccc(F)cc2)on1)N1CCN(c2ccc(F)cc2)CC1	1.37	–

Compound	activity change, negative = growth inhibition [%]	Potency
COc1ccc(C(=O)NC2CC2)cc1OC1CCN(C/C=C/c2ccccc2)CC1	–	23.1 µM (active)
COc1ccc(CCOC2OC(CO)C(OC(=O)/C=C/c3ccc(O)c(OC)c3)C(O[C@H]3O[C@@H](C)[C@H](O)[C@@H](O)[C@H]3O)C2O)cc1O (stereo partly specified)	-13.4	–
COc1ccc(C(=O)N[C@H](C(=O)NCc2ccccc2)C(C)C)cc1	-23.7	–
COc1ccc(S(=O)(=O)N2CCC(C(=O)N3CCc4ccccc4C3)CC2)cc1OC	–	29.1 µM (active)
CCN(CCCNC(=O)c1c(C)oc2ncn(CC(C)C)c(=O)c12)Cc1ccccc1	-17.9	–
Cc1ccc(Nc2c3c(nc4ccccc24)CCC3)cc1	–	18.4 µM (active)
Cc1ccc2nc(NC(=O)CSc3nc(=O)n(CCCN(C)C)c4c3CCC4)sc2c1	–	13 µM (active)
Cn1c2c(c(=O)n(C)c1=O)[C@@H]1c3c(ccc4ccccc34)OC[C@@H]1CO2	10.5	–
COc1ccc(S(=O)(=O)n2nc(C)c(S(=O)(=O)N3CCOCC3)c2C)cc1	18.8	–
CNc1cncc(-c2cccc(C(=O)N3CCOCC3)c2)n1	0.0506	–
O=C(COc1ccccc1)OCc1cc(=O)n2nc(-c3cccs3)sc2n1	-13.5	–
Cc1ccc2nc(CNC(=O)c3ccccc3)[nH]c2c1	-0.575	–
Cc1[nH]nc(SCC(=O)NCC(C)C)c1[N+](=O)[O-]	-4.36	–
CCCN(CCC)CCCNC(=O)Cn1cc2c(n1)-c1c(oc(C(=O)N3CCCC3)c1C)CC2	-14.5	–
CC(=O)N1CCN(CC(c2ccccc2)c2ccccc2)CC1	-19.7	–
